Source: PubChem BioAssay AID1159580 (chemical genetic matrix, 2015)
The whole screen tested about 5,500 compounds, of which about 2,000 (36%) were called active. Not shown: some 18% with an inconclusive outcome. Cut-off read from the data, not from the text of the source: active = normalized growth mostly below about 0.91 (no sharp cut-off); inconclusive = no clear call, values can overlap the other calls; inactive = mostly above about 0.92. The list shows a part of the results.

Test: chemical genetic growth profiling, strain panel (AID 1159580);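 note: tested at 20 µM; growth read once vehicle control cultures reached saturation at 30 °C; 1 = growth at the plate median or of vehicle wells; lower values mean less growth of the strain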
Conditions: S. cerevisiae deletion strains, growth OD

Measured: normalized growth

COc1ccc2oc3ccccc3c(=O)c2c1
inactive: locus YAL021C, strain ccr4, active compounds read low 0.948 | locus YCR088W, strain abp1, active compounds read low 0.956 | locus YDL005C, strain med2, active compounds read low 0.978 | locus YDL035C, strain GPR1, active compounds read low 0.861 | locus YDL040C, strain nat1, active compounds read low 0.935 | locus YDR001C, strain nth1, active compounds read low 0.944 | locus YDR069C, strain doa4, active compounds read low 0.918 | locus YDR159W, strain sac3, active compounds read low 0.901 | locus YDR297W, strain sur2, active compounds read low 0.935 | locus YEL037C, strain rad23, active compounds read low 0.925 | locus YER015W, strain faa2, active compounds read low 0.931 | locus YER155C, strain BEM2, active compounds read low 0.997 | locus YER167W, strain BCK2, active compounds read low 0.918 | locus YFR010W, strain ubp6, active compounds read low 0.904 | locus YGL227W, strain vid30, active compounds read low 0.94 | locus YGR252W, strain gcn5, active compounds read low 0.799 | locus YHR027C, strain rpn1, active compounds read low 0.939 | locus YIL073C, strain SPO22, active compounds read low 0.736 | locus YJL092W, strain hpr5, active compounds read low 0.944 | locus YJL115W, strain asf1, active compounds read low 0.948 | locus YJL129C, strain trk1, active compounds read low 0.921 | locus YJL154C, strain vps35, active compounds read low 0.947
active: locus YAL026C, strain drs2, active compounds read low 0.884 | locus YAL030W, strain snc1, active compounds read low 0.926 | locus YBL061C, strain skt5, active compounds read low 0.896 | locus YBR009C, strain hhf1, active compounds read low 0.712 | locus YBR021W, strain FUR4, active compounds read low 1.22 [resistant] | locus YBR023C, strain chs3, active compounds read low 0.874 | locus YBR171W, strain sec66, active compounds read low 0.886 | locus YBR229C, strain ROT2, active compounds read low 0.885 | locus YBR231C, strain swc5, active compounds read low 0.76 | locus YBR279W, strain paf1, active compounds read low 0.883 | locus YCL011C, strain gbp2, active compounds read low 0.899 | locus YCL016C, strain dcc1, active compounds read low 0.842 | locus YCL029C, strain bik1, active compounds read low 0.884 | locus YCL061C, strain MRC1, active compounds read low 0.9 | locus YCL069W, strain vba3, active compounds read low 0.922 | locus YDL074C, strain BRE1, active compounds read low 0.762 | locus YDL101C, strain DUN1, active compounds read low 0.76 | locus YDL134C, strain PPH21, active compounds read low 0.791 | locus YDL185W, strain tfp1, active compounds read low 0.809 | locus YDL192W, strain arf1, active compounds read low 0.814 | locus YDR101C, strain arx1, active compounds read low 0.88 | locus YDR137W, strain rgp1, active compounds read low 0.556 | locus YDR150W, strain NUM1, active compounds read low 0.904 | locus YDR162C, strain NBP2, active compounds read low 0.437 | locus YDR195W, strain ref2 1.28 [resistant] | locus YDR318W, strain mcm21, active compounds read low 0.862 | locus YDR334W, strain swr1, active compounds read low 0.852 | locus YDR335W, strain msn5, active compounds read low 0.874 | locus YDR388W, active compounds read low 0.901 | locus YDR392W, strain spt3, active compounds read low 0.35 | locus YDR502C, strain sam2, active compounds read low 0.848 | locus YEL003W, strain gim4, active compounds read low 0.819 | locus YEL061C, strain CIN8 (second series), active compounds read low 0.676 | locus YEL061C, strain CIN8, active compounds read low 0.718 | locus YER016W, strain bim1, active compounds read low 0.903 | locus YER110C, active compounds read low 0.837 | locus YER111C, strain swi4, active compounds read low 0.87 | locus YER155C, strain BEM2 (second series), active compounds read low 0.249 | locus YGL078C, strain dbp3, active compounds read low 0.9 | locus YGL086W, strain mad1, active compounds read low 0.836 | locus YGL167C, strain pmr1, active compounds read low 0.902 | locus YGL173C, strain kem1, active compounds read low 0.882 | locus YGL240W, strain doc1, active compounds read low 0.785 | locus YGL248W, strain PDE1, active compounds read low 0.836 | locus YGL253W, strain hxk2, active compounds read low 0.74 | locus YGR135W, strain pre9, active compounds read low 0.811 | locus YHR013C, strain ard1, active compounds read low 0.631 | locus YHR030C, strain SLT2, active compounds read low 0.656 | locus YHR079C, strain IRE1 (second series), active compounds read low 0.902 | locus YHR094C, strain hxt1, active compounds read low 0.912 | locus YHR129C, strain ARP1, active compounds read low 0.897 | locus YHR142W, strain chs7, active compounds read low 0.688 | locus YHR200W, strain rpn10, active compounds read low 0.862 | locus YIL066C, strain RNR3, active compounds read low 0.761 | locus YIL125W, strain kgd1, active compounds read low 0.9 | locus YIR030C, strain dcg1, active compounds read low 0.91 | locus YJL095W, strain BCK1 (second series), active compounds read low 0.65 | locus YJL095W, strain BCK1, active compounds read low 0.428 | locus YJL134W, strain LCB3, active compounds read low 0.913 | locus YJL164C, strain tpk1, active compounds read low 0.844 | locus YJL166W, strain qcr8, active compounds read low 0.756 | locus YJL168C, strain set2, active compounds read low 0.903 | locus YJL187C, strain SWE1 (second series), active compounds read low 0.828
